Tests used:
Assay in all cases: PBM binding z-score (relative to random genomic background probes); higher = stronger binding; sequences stand for … in GC…GCGATTGACAGCGTAGAATGAAGG
[1] = test system: FXR:RXRa (NR concentration 270 nM, RXRa partner concentration 90 nM)
Summary of the method: (§1)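 Regression normalization was applied to scanned fluorescence from custom Agilent 4×180K protein-binding microarrays. Before scanning, arrays were incubated 1 h with ligand-free nuclear receptor dimers, and binding was detected with antibodies against each partner (one per run). Binding z-scores use the random background probes as reference.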

[2] = test system: LXRa:RXRa (NR concentration 270 nM, RXRa partner concentration 90 nM)
Summary of the method: as §1

[3] = test system: LXRa homodimer (NR concentration 270 nM)
Summary of the method: as §1

[4] = test system: LXRb:RXRa (NR concentration 270 nM, RXRa partner concentration 90 nM)
Summary of the method: as §1

[5] = test system: LXRb homodimer (NR concentration 270 nM)
Summary of the method: as §1

[6] = test system: PPARa:RXRa (NR concentration 270 nM, RXRa partner concentration 90 nM)
Summary of the method: as §1

[7] = test system: PPARg:RXRa (NR concentration 180 nM, RXRa partner concentration 90 nM)
Summary of the method: as §1

[8] = test system: PPARg:RXRa 270nM:90nM, anti-RXR (NR concentration 270 nM, RXRa partner concentration 90 nM)
Summary of the method: as §1

[9] = test system: PPARg:RXRa 30nM:10nM, anti-RXR (NR concentration 30 nM, RXRa partner concentration 10 nM)
Summary of the method: as §1

[10] = test system: PPARg:RXRa 90nM:30nM, anti-RXR (NR concentration 90 nM, RXRa partner concentration 30 nM)
Summary of the method: as §1

[11] = test system: PPARg:RXRa DBDmut IVT, anti-RXR (DBD mutation: RXRa K156A/R161A, NR concentration 270 nM, RXRa partner concentration 90 nM)
Summary of the method: as §1

[12] = test system: PPARg:RXRa IVT, anti-PPARg (NR concentration 270 nM, RXRa partner concentration 90 nM)
Summary of the method: as §1

[13] = test system: PPARg DBDmut:RXRa IVT, anti-PPARg (DBD mutation: PPARg1 K132A/R137A, NR concentration 270 nM, RXRa partner concentration 90 nM)
Summary of the method: as §1

[14] = test system: PPARg DBDmut IVT, anti-PPARg (DBD mutation: PPARg1 K132A/R137A, NR concentration 270 nM)
Summary of the method: as §1

[15] = test system: PPARg homodimer (NR concentration 180 nM)
Summary of the method: as §1

[16] = test system: PXR:RXRa (NR concentration 270 nM, RXRa partner concentration 90 nM)
Summary of the method: as §1

[17] = test system: PXR homodimer (NR concentration 270 nM)
Summary of the method: as §1

[18] = test system: RARa:RXR (NR concentration 270 nM, RXRa partner concentration 90 nM)
Summary of the method: as §1

[19] = test system: RARa homodimer (NR concentration 270 nM)
Summary of the method: as §1

[20] = test system: RARb:RXRa (NR concentration 270 nM, RXRa partner concentration 90 nM)
Summary of the method: as §1

Row | Sequence | PBM binding z-score [1] | PBM binding z-score [2] | PBM binding z-score [3] | PBM binding z-score [4] | PBM binding z-score [5] | PBM binding z-score [6] | PBM binding z-score [7] | PBM binding z-score [8] | PBM binding z-score [9] | PBM binding z-score [10] | PBM binding z-score [11] | PBM binding z-score [12] | PBM binding z-score [13] | PBM binding z-score [14] | PBM binding z-score [15] | PBM binding z-score [16] | PBM binding z-score [17] | PBM binding z-score [18] | PBM binding z-score [19] | PBM binding z-score [20]
1 | CGAACTAGGTCCTCCAGGACAGTGAATACATTGA | -0.16 | -0.319 | -0.274 | -0.492 | -0.593 | 0.0563 | 0.755 | 0.537 | -0.117 | 0.278 | 3.46 | 2.42 | 0.246 | -0.00333 | -0.188 | -0.555 | -0.316 | -0.262 | -0.913 | -0.0568
2 | ATGTCTAGGTAAAAGTTCAGTGAATCCCGAGGAT | 0.745 | 1.33 | 1.16 | 0.843 | 0.542 | 3.76 | 7.03 | 6.9 | 5.57 | 7.4 | 1.33 | 3.13 | 0.931 | 0.765 | 1.17 | 1.87 | 1.49 | 1.77 | 0.698 | 2.39
3 | CAAACTAGGTCAAGGTCGAAGTCGGTTTGTGCCA | 4.68 | 3.03 | 0.706 | 2.37 | -0.00931 | 5.05 | 8.77 | 7.1 | 5.52 | 7.19 | 8.51 | 8.63 | 2.92 | 2.06 | 3.02 | 2.71 | 0.704 | 3.14 | 0.902 | 4.47
4 | AATACACGGTCATCGTAGGCCAGAGTACGCACAG | 1.37 | 3.15 | 2.68 | 0.586 | 0.643 | 0.606 | 1.15 | 0.51 | 0.35 | 0.546 | 0.462 | 1.62 | 0.948 | 0.51 | 0.841 | 0.356 | 0.177 | 0.83 | 0.727 | 2.83
5 | CAAACTAGGTCACAGAGGTCACAGTCCGTGCGTA | 6.73 | 6.02 | 6.09 | 5.37 | 1.35 | 6.43 | 10.1 | 8.04 | 6.43 | 8.12 | 8.75 | 9.01 | 2.8 | 2.69 | 5.83 | 6.57 | 9.23 | 7.15 | 2.78 | 5.35
6 | TGTAGCAGGCCAGAGGGTCACTCAAGAGGTACGG | 0.921 | 0.677 | -0.568 | 0.665 | -1.21 | 2.15 | 1.51 | 2.46 | 0.493 | 1.83 | -1.03 | 1.1 | -0.559 | -0.849 | 0.876 | 1.39 | -0.159 | 2.51 | -0.395 | 2.35
7 | AGAATGAGGTTACCAAATATCAGGGAAACGCTTG | 1.57 | 2.74 | -0.144 | 1.81 | -0.351 | 3.3 | 2.58 | 2.84 | 1.07 | 2.04 | 4.3 | 3.78 | 1.63 | 0.617 | 0.301 | 1.05 | 0.00391 | 1.77 | -0.0256 | 2.1

Source: the supplement of paper PMC6555819
